Only some compounds are listed: those with a hit (about 6.5% of all), similar ones and a draw of the others.
TGFb inhibitor: qHTS for Inhibitors of TGF-b; HepG2 CAGA-GFP TGF-b/SMAD3 reporter, GFP fluorescence, 18 h; TGF-beta stimulated, 500 pg/mL final; Potency, µM (top dose mostly 46.1 µM), for the others: at the top dose activity, negative = inhibition, hits mostly inhibitors; actives 1.2% (n = 410,000); further: potency means the concentration at half of the fitted maximal effect; on the % scale 0 is the no-effect control and ±100 the full control effect; nearly all actives have a fitted effect of over 65% in size
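First, reporter cells (HEPG2 CAGA-GFP) rested 2 h at 37 degrees C. Next, compounds were pinned in and TGF-beta added to 500 pg/mL final. After 18 h, GFP was imaged per cell and summed per well.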
IL-1B inflam inh: qHTS for Inhibitors of Inflammasome Signaling: IL-1-beta AlphaLISA Primary Screen. THP-1 LPS/ATP IL-1B secretion, AlphaLISA, 16 h; active compounds read low. AID 743279, 2014. actives 4.7% (n = 360,000). activity change, % at 57.5 µM; in the data active means activity change below about -50%; inconclusive means mostly about -30% to -49%; further: on the % scale 0 is the no-effect control and ±100 the full control effect
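Secreted IL-1B measured by AlphaLISA bead assay after 16 h compound exposure of THP-1 cells; compounds (final up to 57.5 uM) added 1 h before LPS (250 ng/mL) and ATP (1.25 mM) stimulation; lower signal means less secretion.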
HT1080 IDH1KD tx: qHTS for induction of synthetic lethality in tumor cells producing 2HG: qHTS for the HT-1080-IDH1KD cell line | HT-1080 IDH1 knockdown viability, ATP luminescence, 48 h | AID 686971, 2013 | Potency, µM (series often up to 46.1 µM), inactives show at the top dose activity, negative = toxicity, hits mostly cytotoxic | actives 2% (n = 360,000);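 further: potency means the concentration at half of the fitted maximal effect; 0% = DMSO wells and -100% = cell-free medium wells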
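% activity derives from luminescence (CellTiter-Glo), normalised to DMSO and no-cell wells. HT-1080-IDH1KD cells, 750/well, had 48 h compound exposure at 37 °C.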
HT1080-NT tox: qHTS for induction of synthetic lethality in tumor cells producing 2HG: qHTS for the HT-1080-NT fibrosarcoma cell line. HT-1080-NT fibrosarcoma viability, CellTiter-Glo ATP luminescence, 48 h. Potency, µM (series often up to 46.1 µM), without a hit: at the highest dose activity, negative = less viability, usual class: cytotoxic. actives 1.6% (n = 360,000). AID 686970, 2013;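 further: NT is the 2HG producing partner of a matched IDH1 knockdown line; potency means the concentration at half of the fitted maximal effect; 0% = DMSO-treated cells and -100% = media-only wells without cells; nearly all actives have a fitted effect of over 55% in size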
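HT-1080-NT; 750 cells/well; 5% FBS RPMI; 48 h compound, 37 degrees C; CellTiter-Glo luminescence; curve fitting and curve-class assignment.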
Giardia killer: Small Molecules that selectively kill Giardia lamblia: qHTS. Giardia lamblia trophozoite viability. activity change, % at 7.66 µM, hits read low. actives 0.15% (n = 340,000); in the data active means activity change below about -80%; inconclusive means between about -30% and that limit;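 further: parasites exposed to compound for two days anaerobically before the ATP read; on the % scale 0 is the no-effect control and ±100 the full control effect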
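Luminescence from cellular ATP indicates surviving trophozoites (100 cells/well) following 48 hrs anaerobic compound treatment at 37 deg C; signal develops 15-30 min at room temperature.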
HepG2 tox-1: qHTS for Inhibitors of TGF-b: Cytotox Counterscreen. HepG2 CAGA-GFP viability, ATP luminescence, 18 h. Potency, µM (titrated, usually from 46.1 µM), for the others: top-dose activity change, negative = cytotoxicity, most hits filed as cytotoxic. actives 0.76% (n = 410,000); further: potency means the concentration at half of the fitted maximal effect
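HepG2 CAGA-GFP cells (1000/well, DMEM with 1% FBS) received compound, then TGF-beta at 500 pg/mL final, and were incubated 18 hours at 37 degrees C. Viability was read by CellTiter-Glo luminescence. Media-only wells were set as complete cell-killing and DMSO as no toxicity.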
TGFb CAGA inh: qHTS for Inhibitors of TGF-b: Confirmation of Cherry Picks. AID 720534, 2013. Potency, µM (top dose mostly 46.1 µM), without a hit: at the top dose activity, negative = inhibition, most hits filed as inhibitors. shares compounds with TGFb inhibitor. HepG2 CAGA-GFP TGF-b reporter, GFP fluorescence, 18 h; cells stimulated with TGF-beta, 500 pg/mL. actives 63% (n = 1,600); further: potency means the concentration at half of the fitted maximal effect; on the % scale 0 is the no-effect control and ±100 the full control effect; nearly all actives have a fitted effect of over 65% in size
HepG2 tox-2: qHTS for Inhibitors of TGF-b: Cytotox Counterscreen for Cherry Picks | shares compounds with TGFb inhibitor | HepG2 CAGA-GFP viability, ATP luminescence, 18 h; cells stimulated with TGF-beta, 500 pg/mL | Potency, µM (doses to about 46.1 µM), for the others: at the highest dose activity, negative = cytotoxicity, hits mostly inhibitors | actives 27% (n = 1,600) | AID 720535, 2013; further: potency means the concentration at half of the fitted maximal effect; on the % scale 0 is the no-effect control and ±100 the full control effect; nearly all actives have a fitted effect of over 70% in size
TGFb CCL64 inh: qHTS for Inhibitors of TGF-b: CCL64 Cells Orthogonal Assay for Cherry Picks | shares compounds with TGFb inhibitor | CCL64 CAGA-GFP reporter, TGF-b stimulated, GFP fluorescence, 18 h | Potency, µM (doses to about 46.1 µM), inactives show top-dose activity, negative = inhibition, hits mostly inhibitors | actives 41% (n = 1,600) | AID 720536, 2013; further: potency means the concentration at half of the fitted maximal effect; nearly all actives have a fitted effect of over 65% in size
TGFb COP inh: qHTS for Inhibitors of TGF-b: Hit Validation in HepG2 Cells using COP promoter. shares compounds with TGFb inhibitor. HepG2 COP-GFP TGF-b reporter, GFP fluorescence, 18 h; cells stimulated by added recombinant TGF-beta. Potency, µM (top dose mostly 46.1 µM), without a hit: at the top dose activity, negative = inhibition, most hits filed as inhibitors. actives 3% (n = 1,600); further: potency means the concentration at half of the fitted maximal effect; nearly all actives have a fitted effect of over 70% in size
An asterisk follows results filed as active; ? = inconclusive; nt = no result shown; [ ] = remark or other dose. Unless noted, the call rests on the fitted dose curve; in most records, active means well fitted curve in the direction sought with a large enough effect; inconclusive means small, poorly fitted or top-dose-only effect, or another doubt; inactive means no such curve, though single readings can be large; an effect the other way counts as inactive or inconclusive.

SMILES | TGFb inhibitor | IL-1B inflam inh | HT1080 IDH1KD tx | HT1080-NT tox | Giardia killer | HepG2 tox-1 | TGFb CAGA inh | HepG2 tox-2 | TGFb CCL64 inh | TGFb COP inh
COc1ccc(CC2C(=O)NC(C)C(=O)N(C)C3C(=O)N(C)C(Cc4ccc(O)c(c4)Oc4ccc(cc4)C3O)C(=O)NC(C)C(=O)NC(C)C(=O)N2C)cc1 (centres undefined) | -116.2% | -100.8* | 0.0731µM* | 0.461µM* | 21.1 | -19.9% | 0.0065µM* | 1.64µM* | 0.0116µM* | 5.3%
COC1=C[C@@H]2C3=C([C@@H]2C1=O)[C@@H](NC(C)=O)CCc1cc(OC)c(OC)c(OC)c13 | 2.2% | 9.5 | -10.3% | 10.1% | 15.4 | -6.7% | nt | nt | nt | nt
COc1ccc(C(CC(=O)N2CCC3(CC2)OCCO3)NS(=O)(=O)c2ccc(C)cc2)cc1 (centres undefined) | ? | 14.3 | 5.4%[9.24 µM] | 10.8% | 6.5 | 5.3% | nt | nt | nt | nt
CCOC(=O)c1cccc(C2=C(CNC(=O)c3nccs3)[C@H]3CC[C@@H](C2)N3Cc2ccccc2)c1 | 0.3% | 1.5 | -14.5% | -7.8% | nt | -18.1% | nt | nt | nt | nt
CCN(CCCl)c1cc(CN(C)C)cc(NC(=O)c2ccc(C(=O)Nc3cc(CN(C)C)cc(N(CC)CCCl)c3)cc2)c1 | 3.98µM* | -94.3* | 2.91µM* | 7.31µM* | 3.3 | -103.8% | 1.03µM* | 1.03µM* | 1.03µM* | ?
O=C1NC(=S)N(C2CC2)C(=O)/C1=C/c1ccc2c(c1)CCN2CCCCl | -2.8% | -78.0* | -10.8% | -16.4% | -4.5 | -15.8% | nt | nt | nt | nt
COc1ccc(-c2nc3ccccc3c(=O)n2-c2nccs2)cc1 | -5.0% | 0.0 | 0.4% | -2.9% | 3.8 | -31.8% | nt | nt | nt | nt
CC(C)c1oc(=O)cc2c1[C@@H](O)[C@H]1OC(=O)[C@@]3(C)C[C@@H](O)[C@@H](O)[C@@]2(C)C13 (some centres undefined) | 8.91µM* | -7.9 | 10.3µM* | ? | 6.2 | -24.6% | 2.91µM* | ? | 5.17µM* | 15.6%
COc1ccc(NP(=O)(Oc2ccccc2OC)Oc2ccccc2OC)cc1 | -4.5% | 0.0 | -14.1% | 1.5% | -2.3 | 0.1% | nt | nt | nt | nt
CCOP(=O)(C#CC(C)(C)C)C1(O)CCCCC1 (centres undefined) | 27.1% | 19.4 | 8.6% | 10.3% | 7.8 | 11.3% | nt | nt | nt | nt
Cc1ccc(N2C(=O)NC(=O)/C(=C\C=C\c3ccco3)C2=O)cc1C | 12.6µM* | -105.1* | -22.3% | -15.9% | -9.7 | -5.2% | 2.59µM* | 2.91µM* | 4.61µM* | ?
CC12CCC(O)CC1CCC1C2CCC2(C)C(C3=CC(=O)OC3)CCC12O (centres undefined) | 3.98µM* | -65.1* | 1.16µM* | 1.46µM* | -12.0 | -33.3% | 16.4µM* | 2.59µM* | 1.3µM* | 55.7%
COc1ccc(NC(=O)Nc2cccc3c2O[C@H](CN(C)C(=O)NC2CCCCC2)[C@@H](C)CN([C@H](C)CO)C3=O)cc1 | ? | ? | 0.4% | 2.8% | -10.5 | -21.3% | nt | nt | nt | nt
COc1ccc2[nH]c3c(c2c1)CCN1C(=O)C(CC(=O)NCc2cccc(C(F)(F)F)c2)C[C@H](C(=O)N2CCCCC2)[C@@]31C (some centres undefined) | 10µM* | -53.1* | -16.0% | -4.3% | 12.9 | 2.2% | 8.2µM* | -17.0% | 4.61µM* | 3.0%
CCOC(=O)c1c(N)n(CCCOC(=O)c2ccco2)c2nc3ccccc3nc12 | 2.82µM* | 134.7 | 18.4µM* | 23.1µM* | 1.3 | 3.55µM* | 4.11µM* | 5.17µM* | 23.1µM* | 5.8µM*
O=c1[nH]c2ccccc2n1C1CCN(C(c2cccc3ccccc23)c2nnnn2-c2ccc3c(c2)OCCO3)CC1 (centres undefined) | ? | -26.4 | ? | ? | nt | -12.7% | nt | nt | nt | nt
COc1cc2c(c(OC)c1OC)-c1ccc(O)c(=O)cc1C(NC(C)=O)CC2 (centres undefined) | ? | 65.9 | 0.0411µM* | 0.0052µM* | 5.8 | -1.7% | nt | nt | nt | nt
COc1cc2cc(C(=O)N3CC(COS(C)(=O)=O)c4ccc(O)cc43)[nH]c2c(OC)c1OC (centres undefined) | 0.0891µM* | -99.2* | 0.13µM* | 2.91µM* | -13.7 | -91.9% | 0.0058µM* | 0.0326µM* | 0.0058µM* | 42.4%
CCCCn1c(O)c(C(C)=NCCc2c[nH]c3ccccc23)c(=O)[nH]c1=O | ? | -8.8 | -6.1% | -11.1% | 37.2 | -40.8% | nt | nt | nt | nt
C[C@]12CCC(=O)C=C1C=CC1C2CC[C@]2(C)C(=O)CCC12 (some centres undefined) | 19.7% | -4.5 | -1.0% | -4.1% | 5.7 | -24.3% | nt | nt | nt | nt
CC(=NCc1cccnc1)c1c(O)n(-c2ccc(C)cc2)c(=O)[nH]c1=O | 16.1% | -0.2 | 9.9% | 0.2% | -6.5 | -7.0% | nt | nt | nt | nt
O=C(NCC1=C(c2cccc3ccccc23)C[C@@H]2CC[C@H]1N2Cc1ccco1)c1ccc([N+](=O)[O-])cc1 | ? | -61.5* | ? | ? | nt | -40.6% | nt | nt | nt | nt
